{
  "source": "PubChem BioAssay AID493185",
  "about": "(National Center for Advancing Translational Sciences (NCATS), 2011)",
  "note": "A number with no mark means an inactive call. The call rests on the fitted dose curve; in most records, active means well fitted activation curve with a large enough effect; inconclusive means small, poorly fitted or top-dose-only effect; inactive means no such curve, though single readings can be large or run the other way.",
  "data": [
    {"test": "Counterscreen for Identifying a Potential Treatment of Ataxia-Telangiectasia: Hit Validation; further: 0% is about no effect", "settings": "cell-free AlphaLISA/AlphaScreen artifact counterscreen, PBS only, no cells; series mostly up to 76.9 µM; activation: at the top concentration", "outline": "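Without cells, compounds at up to 76.7 uM final were combined with premixed anti-pKAP1/anti-KAP1 AlphaLISA bead reagents, protease inhibitors and lysis buffer; signal read after 6 hr at 25C to flag assay-platform artifacts.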", "units": {"activation": "%"}, "values": [
      {"smiles": "CC(C)c1ccc(-c2cc(C(=O)N3CCOCC3)c3cc(Br)ccc3n2)cc1", "activation": -10.5},
      {"smiles": "O=C(O)CCC(=O)NN1C(=O)c2ccccc2NC1c1ccco1", "note": "(configuration not stated)", "activation": -18},
      {"smiles": "COc1ccc(C(=O)CSc2nc3ncccc3[nH]2)cc1OC", "activation": -10.8},
      {"smiles": "CC1CCCC(C)N1C(=O)COC(=O)Cc1ccc(Cl)cc1", "note": "(configuration not stated)", "activation": 6.01},
      {"smiles": "FC(F)(F)c1cccc(OCC2CNC(=S)O2)c1", "note": "(configuration not stated)", "activation": -12.3},
      {"smiles": "CC(C)NC(=O)c1ccc(COc2ccc(C(C)(C)C)cc2)o1", "activation": 10.7},
      {"smiles": "COc1cccc(CNCc2ccc(OC)c3ccccc23)c1OC", "activation": 0.752},
      {"smiles": "Cc1ccc(-c2noc(CCC(=O)NC3CCN(Cc4ccccc4)CC3)n2)cc1", "activation": -3.28},
      {"smiles": "COC1=C(N)C(=O)c2nc(-c3nc(C(=O)O)c(C)c(-c4ccc(OC)c(OC)c4O)c3N)ccc2C1=O", "activation": -20.5},
      {"smiles": "Cc1nc2sc(C(N)=O)c(N)c2c2c1CCCC2", "activation": 29.3},
      {"smiles": "O=C(N/N=C/c1ccncc1)c1ccc(COc2cccc3cccnc23)cc1", "activation": 18},
      {"smiles": "COc1cccc(CN2CCN(Cc3cc(OC)c(OC)cc3OC)CC2)c1", "activation": -0.752},
      {"smiles": "COc1ccc(/C=N/Nc2nc(=O)[nH]nc2C)cc1OC", "activation": 3.28},
      {"smiles": "C[C@@H]1Cc2c(O)c(O)cc(O)c2C(=O)O1", "activation": -9.77},
      {"smiles": "COc1ccc(CCNC2=NCCS2)cc1OC", "activation": 2.46},
      {"smiles": "O=C(NCCCN1CCOCC1)c1ccc2c(c1)N(Cc1cccc(F)c1)C(=O)c1ccccc1S2", "activation": 6.01},
      {"smiles": "COc1ccccc1N1CCN(C(=O)c2cc(=O)c3c(C)cc(C)cc3o2)CC1", "activation": -5.38},
      {"smiles": "S=c1[nH]nc(Cn2c(-c3ccccn3)nc3ccccc32)n1-c1ccc2c(c1)OCCO2", "activation": -6.15},
      {"smiles": "CCCCN(c1nc2ccccc2nc1Cl)S(=O)(=O)c1ccc(C)cc1", "activation": -15.8},
      {"smiles": "CC1CC(C)CN(S(=O)(=O)c2ccc(C(=O)NCCCn3ccnc3)cc2)C1", "note": "(configuration not stated)", "activation": -32.8},
      {"smiles": "CCC(C)N1C(=S)SC(C)(C)C1N(O)C(=O)NC1CCCCC1", "note": "(configuration not stated)", "activation": -10.8},
      {"smiles": "Nc1ccc2ncccc2c1", "activation": 9.02}
    ]}
  ]
}
